Source: PubChem BioAssay (National Center for Advancing Translational Sciences (NCATS))
In the library only some 17% were active in any assay of this set; here they are far more common.
DT40 TDP1 no CPT = qHTS for Inhibitors of human tyrosyl-DNA phosphodiesterase 1 (TDP1): qHTS in cells in absence of CPT; DT40 Tdp1-/- hTDP1 cells, no CPT, ATP luminescence, 48 h; Potency, µM (titrated, usually from 46.2 µM), usual class: inhibitors; 15% of 420,000 active; AID 686978, 2013; note: nearly all actives have a fitted effect of over 55% in size
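Cells were dispensed at 400 per well, compounds added by pin tool, plates incubated ≥48 hr at 37 °C, then CellTiter-Glo added for 30 min at room temperature before luminescence reading. Line: DT40 Tdp1-/- complemented with hTDP1; camptothecin omitted.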
HepG2 viability = kills HepG2 cells in TGF-b inhibitor counter-screen; HepG2 CAGA-GFP viability, ATP luminescence, 18 h; Potency, µM (doses to about 46.1 µM), hits mostly cytotoxic; 0.76% of 410,000 active; AID 588856
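HepG2 CAGA-GFP cells (1000/well, DMEM with 1% FBS) received compound, then TGF-beta at 500 pg/mL final, and were incubated 18 hours at 37 degrees C. Viability was read by CellTiter-Glo luminescence. Media-only wells were set as complete cell-killing and DMSO as no toxicity.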
TGFb inhibitor = inhibitors of TGF-b signaling; HepG2 CAGA-GFP TGF-b/SMAD3 reporter, GFP fluorescence, 18 h; TGF-beta stimulated, 500 pg/mL final; AID 588855; 1.2% of 410,000 active; Potency, µM (highest dose often 46.1 µM), actives largely listed as inhibitors; note: nearly all actives have a fitted effect of over 65% in size
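HEPG2 CAGA-GFP reporter cells (1000/well, DMEM with 1% FBS) received compounds, then recombinant TGF-beta at 500 pg/mL final for 18 hours at 37 degrees C. Per-cell GFP summed per well was normalised to unstimulated and stimulated DMSO controls before curve fitting.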
TDP1 cell CPT = growth inhibition of DT40 Tdp1-/-;hTDP1 cells with camptothecin (screen for TDP1 inhibitors); Potency, µM (doses to about 46.2 µM), actives largely listed as inhibitors; 12% of 420,000 active; chicken DT40 Tdp1-/-;hTDP1 cells + 20 nM CPT, ATP luminescence, 48 h; note: nearly all actives have a fitted effect of over 55% in size
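Chicken DT40 Tdp1-/- cells stably complemented with human TDP1 were seeded at 400 cells/well in medium containing 20 nM camptothecin, exposed to pin-transferred compounds, and grown at 37 °C for at least 48 hr. Viability was read as ATP luminescence.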
HT1080-NT tox = kills 2HG-producing HT-1080-NT fibrosarcoma cells; 1.6% of 360,000 active; Potency, µM (doses to about 46.1 µM), usual class: cytotoxic; AID 686970; HT-1080-NT fibrosarcoma viability, CellTiter-Glo ATP luminescence, 48 h;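 note: NT is the 2HG producing partner of a matched IDH1 knockdown line; nearly all actives have a fitted effect of over 55% in size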
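Viability by CellTiter-Glo luminescence after 48 h compound exposure at 37C of HT-1080-NT cells (750/well, RPMI, 5% FBS). % activity scaled between DMSO wells and medium-only wells, then curve-fitted and categorized by curve class.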
HT1080 IDH1KD tx = kills HT-1080 cells with IDH1 knockdown | HT-1080 IDH1 knockdown viability, ATP luminescence, 48 h | Potency, µM (series often up to 46.1 µM), actives largely listed as cytotoxic | 2% of 360,000 active | AID 686971
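Using the IDH1-knockdown HT-1080 line run in the same batch and compound series as the NT line, viability after 48 h at 37 °C was determined by CellTiter-Glo luminescence and expressed as % activity.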
Of the large screens only hits and unclear results are named; the others gave an inactive call. Calls come from the whole dose curve; as a rule, active = well fitted curve in the direction sought with a large enough effect; inconclusive = small, poorly fitted or top-dose-only effect, or another doubt; inactive = no such curve, though single readings can be large; an effect the other way counts as inactive or inconclusive.

C=CCNc1cc(=O)n(Cc2ccccc2)c(=O)[nH]1	DT40 TDP1 no CPT 18.4µM, TDP1 cell CPT inconclusive
CCc1nc2ccc(C(=O)Nc3cc(-c4ccccc4)ccc3OC)cn2c1N(C)Cc1ccc(OC)cc1	DT40 TDP1 no CPT 8.2µM, TDP1 cell CPT 7.3µM
Cc1ccc(NC(=O)c2nc(S(C)(=O)=O)ncc2N(Cc2ccco2)Cc2cccs2)c(C)c1	DT40 TDP1 no CPT 20.6µM, TGFb inhibitor inconclusive, TDP1 cell CPT inconclusive (no result: HT1080-NT tox, HT1080 IDH1KD tx)
COc1ccc(-c2noc(CCC(=O)N3CCN(c4ccccc4)CC3)n2)cc1	none
COc1ccc(NC(=O)Nc2cccs2)cc1Cl	DT40 TDP1 no CPT 23µM, TDP1 cell CPT inconclusive
Cc1cccc(NC(=S)NN(Cc2ccccc2)c2ccccc2)c1C	DT40 TDP1 no CPT 16µM, TDP1 cell CPT 25µM
C/C=C/c1cnc2c(c1)C(=O)N([C@@H](C)CO)C[C@H](C)[C@@H](CN(C)S(=O)(=O)c1ccc(C)cc1)O2	DT40 TDP1 no CPT 23µM, TDP1 cell CPT 23µM
CC(C)NC(=O)N1CC2(CCN(C(=O)c3ccco3)CC2)C1	none (no result: HepG2 viability, TGFb inhibitor, HT1080-NT tox, HT1080 IDH1KD tx)
Cc1ccc(Cl)cc1NC(=O)Cn1c(=O)n(CCCS(=O)(=O)C2CCCCC2)c(=O)c2ccccc21	DT40 TDP1 no CPT inconclusive, TDP1 cell CPT inconclusive (no result: HT1080-NT tox, HT1080 IDH1KD tx)
CCc1ccc(Nc2n[n+](-c3ccccc3)c(-c3ccc(OCc4ccccc4)cc3)s2)cc1	DT40 TDP1 no CPT 5.2µM, TGFb inhibitor inconclusive, TDP1 cell CPT 4.6µM, HT1080 IDH1KD tx inconclusive
CCCN(CCC)C(=O)c1nn(C)c2c1CSc1ccccc1-2	DT40 TDP1 no CPT inconclusive, TGFb inhibitor inconclusive, TDP1 cell CPT 18µM (no result: HT1080-NT tox, HT1080 IDH1KD tx)
Cc1cnc(CN(C)C(=O)c2ccc3oc(Cc4ccc(Cl)cc4)nc3c2)[nH]1	DT40 TDP1 no CPT inconclusive, TDP1 cell CPT inconclusive
O=C(c1ccc2c3n(nc2c1)-c1ccccc1CO3)N1CCOCC1	DT40 TDP1 no CPT 9.2µM, HepG2 viability 7.9µM, TDP1 cell CPT 8.2µM, HT1080-NT tox 8.2µM, HT1080 IDH1KD tx 23µM
OC[C@H]1O[C@@H](n2cnc3c(N[C@H]4C[C@H]5CC[C@@H]4C5)ncnc32)[C@H](O)[C@@H]1O	none (no result: HepG2 viability, TGFb inhibitor, HT1080-NT tox, HT1080 IDH1KD tx)
C=C1C=C(C(F)F)n2ncc(C(=O)NCc3ccc(OC)c(OC)c3)c2N1	DT40 TDP1 no CPT inconclusive, TDP1 cell CPT inconclusive (no result: HT1080-NT tox, HT1080 IDH1KD tx)
CCOC(=O)c1ccccc1NC(=O)c1nn(C)c2c1COc1ccccc1-2	none (no result: HT1080-NT tox, HT1080 IDH1KD tx)
CC1CC(C)CN(C(C(=O)NC2CCCCC2)c2ccnc3ccccc23)C1 (configuration not stated)	DT40 TDP1 no CPT inconclusive, TGFb inhibitor inconclusive, TDP1 cell CPT inconclusive
COc1ccc(NC(=O)CN(C)C(=O)/C=C/c2ccc(S(=O)(=O)N3CCCCCC3)cc2)cc1	DT40 TDP1 no CPT 18.4µM, TDP1 cell CPT inconclusive, HT1080 IDH1KD tx inconclusive
CN(C)CCn1c2ccccc2c2nc3ccc([N+](=O)[O-])cc3cc21	DT40 TDP1 no CPT 2.9µM, TGFb inhibitor inconclusive, TDP1 cell CPT 2.1µM, HT1080 IDH1KD tx inconclusive
Cc1ccc(NC(=O)c2nc(S(C)(=O)=O)ncc2N(Cc2cccc(F)c2)Cc2ccco2)cc1C	DT40 TDP1 no CPT inconclusive, TDP1 cell CPT inconclusive (no result: HT1080-NT tox, HT1080 IDH1KD tx)
Cc1ccc(C)c(OCCNc2ncccc2[N+](=O)[O-])c1	DT40 TDP1 no CPT inconclusive, TDP1 cell CPT inconclusive
CC(=O)Nc1ccc(C(=O)CN2CCN(c3ccccc3)CC2)cc1	none
Cc1csc(=O)n1CC(=O)OCc1nnc(-c2ccccc2)o1	none
COc1ccc(-c2nsc(C(=O)N(c3ccc(F)cc3)C(C(=O)NC3CCCC3)c3ccc(OC)cc3)c2N)cc1 (configuration not stated)	DT40 TDP1 no CPT 16.4µM, TGFb inhibitor inconclusive, TDP1 cell CPT 16.4µM, HT1080-NT tox inconclusive
CN(C)C(=O)c1ccc2c(c1)N(CC(=O)NCc1ccc(F)cc1)C(=O)C1CCCCN21 (configuration not stated)	none (no result: HT1080-NT tox, HT1080 IDH1KD tx)
OC(COc1ccc(-c2ccccc2)cc1)CN1CCCCC1 (configuration not stated)	DT40 TDP1 no CPT 26µM, TDP1 cell CPT inconclusive
O=C(COc1ccc(Cl)cc1Cl)N(c1ccccn1)C1CCCCC1	DT40 TDP1 no CPT inconclusive, TDP1 cell CPT 26µM
CC(Sc1nnc2ccc3ccccc3n12)C(=O)Nc1ccc(Cl)cc1 (configuration not stated)	DT40 TDP1 no CPT inconclusive, TDP1 cell CPT 14.6µM (no result: HT1080-NT tox, HT1080 IDH1KD tx)
